In the supplement of paper PMC4840960:
Counter-ions that a name gives are not always drawn. ± gives the standard deviation of the averaged measurements.

Tested on: E18 rat cortical neuron-glia co-culture
Assay: fiber score / MBP score (myelination specific beyond OL differentiation) (ratio); higher = more myelination-specific MBP alignment
Conditions: 1 µM; treatment time: 8 days (DIV5-DIV13)
Outline: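 Papain-dissociated primary E18 rat cortical co-cultures, plated at 20,000 cells/well on poly-d-lysine/laminin 96-well plates, were exposed to library compounds at 1 or 5 µM in myelination medium between DIV5 and DIV13. Following fixation in 4 % paraformaldehyde, cultures were stained for MBP, Olig2 and DAPI, and four 10X fields per well were analysed in duplicate wells. Values are the ratio of fiber score (continuous MBP fiber length per Olig2+ nucleus) to MBP score (thresholded MBP area × intensity per Olig2+ nucleus).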

In order of rising “fiber score / MBP score” value:
1. CCC(COC(=O)c1cc(OC)c(OC)c(OC)c1)(c1ccccc1)N(C)C (centres undefined) [Trimebutine]  0.423
2. CNC(=O)Oc1ccc2c(c1)[C@]1(C)CCN(C)[C@@H]1N2C [Physostigmine]  0.593
3. COC(=O)N1CCN(C(=O)Cc2ccc(Cl)c(Cl)c2)C(CN2CCCC2)C1 (centres undefined)  0.594
4. C[C@]12CCC(=O)C=C1CC[C@@H]1[C@@H]2CC[C@@]2(C)[C@H]1CC[C@]2(C)O [Methyltestosterone]  0.609
5. NC1=NC(=O)C(c2ccccc2)O1 (centres undefined) [Pemoline]  0.628
6. FC(F)(F)c1cccc(N2CCNCC2)c1 [1-(3-trifluoromethylphenyl)piperazine hydrochloride (TFMPP)]  0.633
7. c1ccc(Cn2ccnc2)cc1 [1-Benzylimidazole]  0.664
8. CC(O)(CS(=O)(=O)c1ccc(F)cc1)C(=O)Nc1ccc(C#N)c(C(F)(F)F)c1 (centres undefined) [Bicalutamide]  0.676
9. CCCN1C[C@H](CSC)C[C@@H]2c3cccc4[nH]cc(c34)C[C@H]21 [Pergolide]  0.689
10. NC(=O)OCCCc1ccccc1 [Phenprobamate]  0.695
11. COc1cc(N)c(Cl)cc1C(=O)NC1CN2CCC1CC2 (centres undefined) [Zacopride]  0.703
12. c1ccc2c(c1)Nc1ccccc1S2 [Phenothiazine]  0.706
13. O=P1(N(CCCl)CCCl)NCCCO1 (centres undefined) [Cyclophosphamide]  0.725
14. O=C(O)C(Cl)Cl [Dichloroacetic Acid]  0.765
15. C#CCN(C)[C@H](C)Cc1ccccc1 [Selegiline]  0.779 ± 0.13
16. COc1ccc2[nH]cc(CCN)c2c1 [5-Methoxytryptamine]  0.779
17. C=C1C[C@@H]2[C@H](CC[C@]3(C)C(=O)CC[C@@H]23)[C@@]2(C)C=CC(=O)C=C12 [Exemestane]  0.805
18. CN1CC[C@]23CCCC[C@H]2[C@H]1Cc1ccc(O)cc13 [Levorphanol]  0.869
19. O=C1CN=C(c2ccccc2)c2cc([N+](=O)[O-])ccc2N1 [Nitrazepam]  0.887
20. CCC(C(N)=O)N1CCCC1=O (centres undefined) [Etiracetam]  0.904
21. Cc1ncc2n1-c1ccc(Cl)cc1C(c1ccccc1F)=NC2 [Midazolam]  0.908
22. CCCCC/C=C\C/C=C\C/C=C\C/C=C\CCCC(=O)Nc1ccc(O)cc1  0.943
23. COc1cc2c(cc1OC)[C@@]13CCN4CC5=CCO[C@H]6CC(=O)N2[C@H]1[C@H]6[C@H]5C[C@H]43 [Brucine]  0.957
24. C=CCN1CC[C@]23c4c5ccc(O)c4O[C@H]2C(=O)CC[C@@]3(O)[C@H]1C5 [Naloxone]  0.965
25. CNC1=Nc2ccc(Cl)cc2C(c2ccccc2)=[N+]([O-])C1 [Chlordiazepoxide]  0.994
26. CCN(CC)CCOC(=O)C(O)(c1ccccc1)c1ccccc1 [Benactyzine]  1.18
27. O=C1CC[C@@]2(O)[C@H]3Cc4ccc(O)c5c4[C@@]2(CCN3CC2CC2)[C@H]1O5 [Naltrexone]  1.3

Same assay, conditions: 5 µM; treatment time: 8 days (DIV5-DIV13)

In order of rising “fiber score / MBP score” value:
1. CCCN1C[C@H](CSC)C[C@@H]2c3cccc4[nH]cc(c34)C[C@H]21 [Pergolide]  0.278
2. CCC(COC(=O)c1cc(OC)c(OC)c(OC)c1)(c1ccccc1)N(C)C (centres undefined) [Trimebutine]  0.297
3. COC(=O)N1CCN(C(=O)Cc2ccc(Cl)c(Cl)c2)C(CN2CCCC2)C1 (centres undefined)  0.389
4. O=P1(N(CCCl)CCCl)NCCCO1 (centres undefined) [Cyclophosphamide]  0.547
5. CNC1=Nc2ccc(Cl)cc2C(c2ccccc2)=[N+]([O-])C1 [Chlordiazepoxide]  0.605
6. FC(F)(F)c1cccc(N2CCNCC2)c1 [1-(3-trifluoromethylphenyl)piperazine hydrochloride (TFMPP)]  0.613
7. COc1cc2c(cc1OC)[C@@]13CCN4CC5=CCO[C@H]6CC(=O)N2[C@H]1[C@H]6[C@H]5C[C@H]43 [Brucine]  0.692
8. CNC(=O)Oc1ccc2c(c1)[C@]1(C)CCN(C)[C@@H]1N2C [Physostigmine]  0.703
9. CN1CC[C@]23CCCC[C@H]2[C@H]1Cc1ccc(O)cc13 [Levorphanol]  0.735
10. COc1ccc2[nH]cc(CCN)c2c1 [5-Methoxytryptamine]  0.737
11. CCC(C(N)=O)N1CCCC1=O (centres undefined) [Etiracetam]  0.739
12. C[C@]12CCC(=O)C=C1CC[C@@H]1[C@@H]2CC[C@@]2(C)[C@H]1CC[C@]2(C)O [Methyltestosterone]  0.755
13. NC1=NC(=O)C(c2ccccc2)O1 (centres undefined) [Pemoline]  0.845
14. C=C1C[C@@H]2[C@H](CC[C@]3(C)C(=O)CC[C@@H]23)[C@@]2(C)C=CC(=O)C=C12 [Exemestane]  0.86
15. O=C(O)C(Cl)Cl [Dichloroacetic Acid]  0.882
16. COc1cc(N)c(Cl)cc1C(=O)NC1CN2CCC1CC2 (centres undefined) [Zacopride]  0.884
17. NC(=O)OCCCc1ccccc1 [Phenprobamate]  0.885
18. c1ccc2c(c1)Nc1ccccc1S2 [Phenothiazine]  0.89
19. c1ccc(Cn2ccnc2)cc1 [1-Benzylimidazole]  0.942
20. O=C1CC[C@@]2(O)[C@H]3Cc4ccc(O)c5c4[C@@]2(CCN3CC2CC2)[C@H]1O5 [Naltrexone]  0.956
21. CCCCC/C=C\C/C=C\C/C=C\C/C=C\CCCC(=O)Nc1ccc(O)cc1  0.96
22. O=C1CN=C(c2ccccc2)c2cc([N+](=O)[O-])ccc2N1 [Nitrazepam]  0.996
23. CC(O)(CS(=O)(=O)c1ccc(F)cc1)C(=O)Nc1ccc(C#N)c(C(F)(F)F)c1 (centres undefined) [Bicalutamide]  0.996
24. C#CCN(C)[C@H](C)Cc1ccccc1 [Selegiline]  1.02 ± 0.14
25. C=CCN1CC[C@]23c4c5ccc(O)c4O[C@H]2C(=O)CC[C@@]3(O)[C@H]1C5 [Naloxone]  1.09
26. CCN(CC)CCOC(=O)C(O)(c1ccccc1)c1ccccc1 [Benactyzine]  1.2
27. Cc1ncc2n1-c1ccc(Cl)cc1C(c1ccccc1F)=NC2 [Midazolam]  1.88
